The source of these data is publication PMC4336329 (PLoS ONE, 2015).

Screen size: about 310,000 compounds; about 14,000 (4.5%) showed an effect of 50% or more. The effect is printed as a negative number. The list comes from a sample in which strong results are over-represented; it also holds similar structures and randomly drawn compounds.
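Note: peak tail current of the secondary pulse compared with the same well before compound.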

human ether-à-go-go-related gene (hERG) potassium channel, sequence (Q12809 whole entry, looked up): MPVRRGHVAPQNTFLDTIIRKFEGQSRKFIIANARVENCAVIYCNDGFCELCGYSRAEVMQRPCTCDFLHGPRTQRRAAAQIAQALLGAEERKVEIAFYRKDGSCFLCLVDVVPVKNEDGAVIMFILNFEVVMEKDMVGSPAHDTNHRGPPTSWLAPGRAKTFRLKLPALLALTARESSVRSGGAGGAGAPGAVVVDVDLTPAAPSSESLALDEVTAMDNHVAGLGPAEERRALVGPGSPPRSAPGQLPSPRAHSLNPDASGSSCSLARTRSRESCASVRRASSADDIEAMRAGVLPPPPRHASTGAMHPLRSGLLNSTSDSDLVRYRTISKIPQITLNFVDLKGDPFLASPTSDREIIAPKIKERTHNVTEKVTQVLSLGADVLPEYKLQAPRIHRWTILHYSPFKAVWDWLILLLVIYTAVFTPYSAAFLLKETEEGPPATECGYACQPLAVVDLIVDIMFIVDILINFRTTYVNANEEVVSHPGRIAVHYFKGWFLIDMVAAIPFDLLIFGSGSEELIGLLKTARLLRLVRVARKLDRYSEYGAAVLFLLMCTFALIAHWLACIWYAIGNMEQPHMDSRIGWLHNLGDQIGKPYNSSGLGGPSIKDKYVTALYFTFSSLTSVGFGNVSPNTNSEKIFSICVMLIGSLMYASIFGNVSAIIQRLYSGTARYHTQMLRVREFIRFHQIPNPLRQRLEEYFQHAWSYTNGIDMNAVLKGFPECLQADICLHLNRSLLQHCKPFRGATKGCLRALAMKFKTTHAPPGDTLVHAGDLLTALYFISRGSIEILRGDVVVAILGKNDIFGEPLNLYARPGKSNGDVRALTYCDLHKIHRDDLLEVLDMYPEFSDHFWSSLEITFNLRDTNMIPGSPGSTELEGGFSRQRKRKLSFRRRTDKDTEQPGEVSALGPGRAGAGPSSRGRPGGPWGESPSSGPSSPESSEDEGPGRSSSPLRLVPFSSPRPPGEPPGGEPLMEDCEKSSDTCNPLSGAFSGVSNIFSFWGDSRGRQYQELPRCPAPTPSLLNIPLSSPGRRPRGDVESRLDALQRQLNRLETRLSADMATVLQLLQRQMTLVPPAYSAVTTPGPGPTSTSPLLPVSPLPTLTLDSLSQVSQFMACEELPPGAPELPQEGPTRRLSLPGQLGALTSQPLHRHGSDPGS

The experiment addresses human ether-à-go-go-related gene (hERG) potassium channel (human, UniProt Q12809). In words: primary screen, population patch clamp on CHO cells stably expressing hERG; higher = less effect of the substance.
Take `O=C(O)COc1ccccc1/C=C1\SC(=S)N(c2cccnc2)C1=O`: the “hERG current change (%, negative = inhibition) at 10uM” value was -10.1%.
With `COc1ccc(C(=O)Nc2ccc(-c3cn4ccsc4n3)cc2)cc1S(=O)(=O)N1CCOCC1` the figure was -9.6%.
With `c1cc(-c2nnc3n2CCC3)[nH]n1` the figure was 12.5%; with `C/C(=N\NC(=O)CCC(=O)O)c1c(-c2ccccc2)c2cc(Br)ccc2[nH]c1=O`, 6.72%.
On to `Cl.c1ccc(CSCc2cn3ccccc3n2)cc1`, for which the “hERG current change (%, negative = inhibition) at 10uM” value is recorded as 2.98%.
The result for `C[C@H]1C(=O)N(C)CCN1Cc1cn(C)nc1-c1ccc(Oc2ccccc2)cc1` reads -4.92%; that for `Cc1ccc(C2NC(=O)c3c(sc(C)c3C)N2)c(O)c1` (centres unmarked), -3.45%; that for `C/C(=N\NC(=S)Nc1cccc(C)c1)c1ccco1`, -6.35%.
With `Cc1csc(CN(C)C(=O)C2CCC(=O)N(CCCc3ccccc3)C2)n1` (centres unmarked) the figure was -5.37%.
`CCOc1ccc(C(=O)NC2CCN(C(=O)Nc3ccc(F)cc3)CC2)cc1`: the “hERG current change (%, negative = inhibition) at 10uM” value is reported as 0.481%.
The result for `FC(F)(F)c1cccc(Nc2nc(N3CCCC3)nc(N3CCCC3)n2)c1` reads 23.7%; that for `O=C(CN1CCOCC1)NCC(=O)Nc1ccc(Br)cc1C(=O)c1ccccc1`, -37.1%.
The result for `CCOC(=O)C1CCN(CC(=O)Nc2ccc(OC)c(Cl)c2)CC1` reads -12.5%; that for `Cc1nn(C)c(C(=O)Nc2ccc(S(=O)(=O)NC34CC5CC(CC(C5)C3)C4)cc2)c1Br`, 9.77%; that for `Cc1ccc(NC(=S)N/N=C2\CC(C)(C)Oc3ccc(O)cc32)cc1`, 12%.
The result for `O=C(O)C(=O)O.c1ccc(COc2ccc(OCCCN3CCCCC3)cc2)cc1` reads -78.3%.
For the molecule `COc1cccc(C(C(=O)NC2CCCC2)N(C(=O)c2ccco2)c2ccc(NC(C)=O)cc2)c1OC` (centres unmarked), the “hERG current change (%, negative = inhibition) at 10uM” value is given as -64%.
The result for `O=C(c1ccc(Br)o1)N1CCN(CCOc2ccccc2)CC1` reads -54.1%; that for `CCOC(=O)N1CCN(Cc2nc(N)nc(Nc3ccc(C)cc3)n2)CC1`, -57.2%; that for `COc1ccc(/C=N/NC(=O)c2c(C)n(C)c3ccc(OC)cc23)c(OC)c1`, -14.3%.
The result for `C=CCNC(=S)N1CCN(c2ncc3c(=O)c(C(=O)O)cn(CC)c3n2)CC1` reads 2.8%; that for `CCOC(=O)c1c(NC(=O)CN2CCN(C(=O)c3ccco3)CC2)sc(C)c1C`, -8.41%; that for `Cc1nc2ccc(S(=O)(=O)NC(C(=O)N3CCCC3)C(C)C)cc2s1` (centres unmarked), 7.12%.
